RORg inh = qHTS for inhibitors of ROR gamma transcriptional activity | Nuclear receptor ROR-gamma (Mus musculus), P51450 | Potency, µM (series often up to 53.6 µM), usual class: inhibitors | hit rate 5.4% among 310,000 | AID 2551, 2010 | Drosophila S2 Gal4-RORgamma UAS-luciferase reporter, 20 h; note: nearly all actives have a fitted effect of over 60% in size
Target sequence (P51450 whole entry, looked up, the tested form may be a part): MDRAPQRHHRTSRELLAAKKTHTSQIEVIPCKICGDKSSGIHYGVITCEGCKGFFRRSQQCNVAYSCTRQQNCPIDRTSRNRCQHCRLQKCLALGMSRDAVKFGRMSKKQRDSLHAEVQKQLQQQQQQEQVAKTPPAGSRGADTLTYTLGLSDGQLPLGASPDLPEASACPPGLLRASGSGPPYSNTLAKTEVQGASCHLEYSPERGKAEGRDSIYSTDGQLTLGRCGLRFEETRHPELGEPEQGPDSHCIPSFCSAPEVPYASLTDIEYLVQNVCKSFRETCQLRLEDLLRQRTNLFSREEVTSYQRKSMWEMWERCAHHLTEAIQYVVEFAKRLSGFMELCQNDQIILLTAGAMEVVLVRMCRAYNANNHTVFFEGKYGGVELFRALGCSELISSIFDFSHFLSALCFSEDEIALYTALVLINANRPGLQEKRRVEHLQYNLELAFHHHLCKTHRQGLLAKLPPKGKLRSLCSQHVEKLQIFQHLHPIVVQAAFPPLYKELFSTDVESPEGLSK
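Compounds are pin-transferred onto Drosophila Schneider cells expressing a copper-inducible Gal4–ROR gamma transactivation domain fusion. After 1 hr, copper sulfate is added to 700 uM final; luciferase is read 20 hr later.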
DT40 TDP1 CPT = qHTS for Inhibitors of human tyrosyl-DNA phosphodiesterase 1 (TDP1): qHTS in cells in presence of CPT | chicken DT40 Tdp1-/-;hTDP1 cells + 20 nM CPT, ATP luminescence, 48 h | Potency, µM (top dose mostly 46.2 µM), usual class: inhibitors | hit rate 12% among 420,000; note: nearly all actives have a fitted effect of over 55% in size
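Chicken DT40 Tdp1-/- cells complemented with human TDP1, 400 cells/well, exposed to compounds plus 20 nM camptothecin for at least 48 h at 37 C; viability read as ATP content by CellTiter-Glo luminescence.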
TDP1 inh = qHTS Assay for Inhibitors of Tyrosyl-DNA Phosphodiesterase (TDP1); Potency, µM (top dose mostly 130 µM), usual class: inhibitors; hit rate 0.28% among 350,000; AID 485290, 2010; recombinant TDP1, AlphaScreen DNA substrate cleavage; Tyrosyl-DNA phosphodiesterase 1 (Homo sapiens), Q9NUW8; note: nearly all actives have a fitted effect of over 40% in size
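E. coli-derived human Tdp1, 1 nM final. Cpd preinc 15 min RT; substrate 15 nM final, 5 min RT; AS bead mix 10 ug/ml final, 10 min RT. Signal loss = tyrosine-FITC cleavage. No-enzyme wells = max signal.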
VP16 counter = VP16 counterscreen qHTS for inhibitors of ROR gamma transcriptional activity | Potency, µM (highest dose often 53.6 µM), actives largely listed as inhibitors | AID 2546, 2010 | hit rate 3.5% among 310,000 | Drosophila S2 Gal4-VP16 UAS-luciferase, luminescence, 20 h;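 note: Gal4-VP16 expression switched on by copper sulfate through the metallothionein promoter; nearly all actives have a fitted effect of over 50% in size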
DT40 TDP1 no CPT = qHTS for Inhibitors of human tyrosyl-DNA phosphodiesterase 1 (TDP1): qHTS in cells in absence of CPT; DT40 Tdp1-/- hTDP1 cells, no CPT, ATP luminescence, 48 h; Potency, µM (series often up to 46.2 µM), most hits filed as inhibitors; hit rate 15% among 420,000; note: nearly all actives have a fitted effect of over 55% in size
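Seeded 400 DT40-hTDP1 cells/well (vehicle DMSO, no 20 nM CPT); pinned compounds; ≥48 hr at 37 °C; CellTiter-Glo luminescence as viability measure.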
Numbers stand for hits; - = inactive; ? = inconclusive; . = not tested or not shown; [ ] = another dose, or the depositor's remark. Compounds with a hit are over-represented: about 19% of the library has one in this group of screens. Calls come from the whole dose curve; as a rule, active = well fitted curve in the direction sought with a large enough effect; inconclusive = small, poorly fitted or top-dose-only effect, or another doubt; inactive = no such curve, though single readings can be large; an effect the other way counts as inactive or inconclusive.

SMILES | RORg inh | DT40 TDP1 CPT | TDP1 inh | VP16 counter | DT40 TDP1 no CPT
Nc1nc(SCC(=O)N2CCCC2)[nH]c(=O)c1NC(=O)c1ccco1 | ? | - | - | - | -
CCCSc1nnc(NC(=O)Nc2ccccc2)s1 | - | ? | - | - | 16µM
CCN(CC(=O)Nc1ccccc1OC)C(=O)c1ccc(N(C)S(=O)(=O)c2ccc(C)cc2)cc1 | . | 15µM | - | . | 16µM
CC(C)(C)NC(=O)C(=O)NNC(=O)c1cccc(Br)c1 | ? | - | - | ? | -
CCN(c1ccccc1)c1nnc(NC(=O)Nc2ccc(Br)cc2)s1 | . | 2.9µM | - | . | 3.7µM
O=C(c1ccc2ccccc2n1)N1CCN(S(=O)(=O)c2ccc(Cl)cc2)CC1 | . | ? | - | . | ?
CC(CNC(=O)Cn1ccc2cc(S(=O)(=O)N3CCCCC3)ccc21)c1ccccc1 (stereo not given) | . | ? | - | . | 21µM
CCNC(=S)N/N=C/c1cccc(C)c1 | 0.89µM | ? | - | 0.89µM | ?
Cc1ccc(C)c(NC(=O)c2nn(C)c3c2CS(=O)(=O)c2ccccc2-3)c1 | . | ? | - | . | ?
CC(C)c1cnc2c(c1SCC(=O)Nc1ccc(OC(F)(F)F)cc1)c(=O)n(C)c(=O)n2C | . | 9.2µM | - | . | 8.2µM
COc1cc2c(cc1OC)C(c1cccs1)N(C(=O)c1ccc(S(=O)(=O)N(C)C)cc1)CC2 (stereo not given) | - | ? | - | - | ?
Cn1c(=O)oc2cc(S(=O)(=O)N3CCC(C(=O)NCc4ccccc4Cl)CC3)ccc21 | - | - | - | - | -
CN(Cc1nc(-c2cccnc2)no1)S(=O)(=O)c1ccc(Br)cc1 | - | ? | - | 11µM | ?
C=C1C(=O)[C@]23C[C@H]1CC[C@H]2[C@]1(C)[C@@H](OC(C)=O)CC[C@@](C)(C(=O)O)[C@H]1C[C@@H]3OC(C)=O | . | 2.1µM | . | . | 4.1µM
O=C(CCCCCn1c(=O)[nH]c2ccccc2c1=O)N1CCN(Cc2ccc3c(c2)OCO3)CC1 | - | 13µM | - | - | ?
CC1=Nc2ccccc2N=C(NC(=O)CSC(=S)N2CCN(C)CC2)C1c1ccccc1 (stereo not given) | - | ? | - | - | 16.4µM
O=C(COc1cccc(Cl)c1)NNC(=S)Nc1ccccc1 | 0.89µM | - | - | 1µM | -
O=C(NNC(=O)c1ccc2ccccc2c1O)NC1CCCCC1 | - | - | - | - | -
CN(Cc1ccccc1)C(=O)[C@H]1CCC(=O)N1Cc1ccco1 | - | - | - | - | -
C#CCOCCOCCOCCNc1nc(N2CCN(C(=O)Cn3cc(CCCN=C(N)N)nn3)CC2)nc(N2CCN(C(=O)[C@H]([C@@H](C)CC)n3cc(CCC(=O)O)nn3)CC2)n1 | - | ? | - | - | -
CCOc1ccc(N2CC(c3nc4ccccc4n3Cc3ccccc3F)CC2=O)cc1 (stereo not given) | . | ? | - | . | ?
CCc1ccc(/C(C)=N/NC(=O)C(O)c2ccccc2)s1 (stereo not given) | . | - | . | . | -
CCOC(=O)c1[nH]c2ccc(OC)cc2c1NC(=S)N1CCN(c2cccc(C)c2C)CC1 | 4.5µM | ? | - | ? | ?
CCN(CC(=O)Nc1ccccc1C(F)(F)F)C(=O)c1ccc2[nH]c3c(c2c1)CC(C)CC3 (stereo not given) | . | ? | . | . | 18.4µM
CCN(C(=O)CCc1nc(-c2ccc(OC)cc2)no1)c1cc(OC)ccc1OC | - | ? | - | - | ?
SMILES | RORg inh | DT40 TDP1 CPT | TDP1 inh | VP16 counter | DT40 TDP1 no CPT
COc1ccccc1/C=C/C(=O)NC(=S)Nc1ccc(S(=O)(=O)N(C)c2ccccc2)cc1 | 13µM | ? | - | - | 23µM
O=C(CCC1CCCCC1)Nc1nccs1 | 18µM | - | - | - | -
Cc1c(NC(=O)COC(=O)/C=C/c2cccc(Br)c2)c(=O)n(-c2ccccc2)n1C | . | - | - | . | -
C#CCCCO/N=C1/C[C@@H](O)[C@@H](O)[C@@H]2[C@@H]3C(=O)N(C[C@@H]4CCCO4)C(=O)[C@H]3CC[C@H]12 | -[10 µM] | . | -[21 µM] | -[10 µM] | .
O=C(CCCCl)NC(=S)Nc1cc(C(F)(F)F)ccc1N1CCOCC1 | 7.94µM | ? | - | ? | 14.6µM
CCc1nn(CCCC(=O)N(C)Cc2ccccc2)c(=O)c2cc3occc3n12 | - | 16µM | - | - | ?
COc1ccc(NC(=O)NC(C)c2ccncc2)cc1OC (stereo not given) | -[0.365 µM] | - | - | . | -
Cc1nn2c(=O)cc(CSc3nc4ccccc4[nH]3)nc2s1 | 4µM | - | - | - | -
O=C(CCC(=O)N1CCN(c2ccccn2)CC1)Nc1nnc(C(F)(F)F)s1 | - | - | . | - | -
Cc1cc(C)c(N2C(=O)CC(Sc3ccccc3N)C2=O)c(C)c1 (stereo not given) | . | 16µM | . | . | 7.3µM
CCOc1ccc2nc(N/C(N)=N/C(=S)Nc3ccc(C)c(C)c3)nc(C)c2c1 | 1.78µM | - | - | ? | -
COc1ccccc1CNn1c(-c2cccc(C)c2)nc2ccccc2c1=O | ? | ? | - | - | ?
CCCN(CC1CC1)C(=S)NC(=O)c1ccccc1C | . | - | . | . | -
COc1ccc(OCC(=O)N/N=C/C=C/c2ccccc2)cc1 | - | - | - | - | -
CCc1ccccc1N1C(=O)N(Cc2cc(=O)n3ccccc3n2)c2ccccc2S1(=O)=O | . | 23.1µM | - | . | 18.4µM
COc1ccccc1/C=C/c1nc(S(=O)(=O)c2ccccc2)c(NCCN(C)C)o1 | - | ? | - | - | 21µM
O=C(CNC(c1ccccc1)c1ccccc1)Nc1c(F)cccc1F | - | ? | - | - | 16µM
Clc1ccc(Cn2nnc3ccccc32)cc1 | - | - | ? | - | -
Cc1c(Cl)cccc1NC(=S)NNc1ncc(C(F)(F)F)cc1Cl | 15.8µM | ? | - | ? | ?
C[n+]1c(-c2ccccc2)sc([S-])c1-c1ccccc1 | . | 23.1µM | . | . | 9.2µM

Assay outcomes deposited in PubChem BioAssay by National Center for Advancing Translational Sciences (NCATS).
